High-throughput results: PubChem, several laboratories
Rows were chosen to be rich in hits. Some 11% of all compounds tested hit in one or more screens of this group.
INS promoter inh: TRM-6 insulin promoter activity inhibition; TRM-6 cells (human fetal islet line), insulin promoter-eGFP reporter, imaging; reporter expression induced with tamoxifen; inhibition, % at 2 µM; 0.9% of 130,000 active; AID 1273;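 active means inhibition above the mean plus 3 SD, with well images judged a real hit on visual review, cut at about 60% in these data, passing the limit was not always enough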
WT yeast gro inh: growth inhibition of WT yeast, mitochondrial fusion screen. inhibition, % at 10 µM. 2.1% of 190,000 active. AID 1362. mitochondrial fusion phenotypic screen, WT strain; in the data active means inhibition above about 58%; tested in S. cerevisiae
Ins promoter up: MIN6 insulin promoter up-regulation; MIN6 insulin promoter-GFP reporter, high-content imaging; active compounds read high; z-score at 5 µM; 0.3% of 190,000 active; AID 1625;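 active means z-score above 3 at 5 µM with at least 500 cells counted in the well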
L major viab: reduces viability of Leishmania major promastigotes; AID 1063; resazurin fluorescence viability; inhibition, % at 10 µM; 9% of 200,000 active; in the data active means inhibition above about 50%;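 further: promastigotes grown with compound for 44 hours at 28 °C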
Autophagy HCS: autophagy modulation, high-content screen | MEF GFP-LC3 puncta imaging; test concentration mostly 10 µM | calls only at 10 µM (by protocol) | 0.98% of 190,000 active;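 active means percentage of spot-positive cells more than 3 SD above its plate mean, without a fluorescence outlier flag or 80% toxicity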;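 further: spot-positive cell cutoff set from DMSO-treated cells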
Starred values were filed as active, the others as inactive.

`CN1CCC(Oc2ccc(Sc3ccccc3)cc2)CC1` gave INS promoter inh -31, WT yeast gro inh 21, Ins promoter up 0.06, L major viab 100* and Autophagy HCS inactive.
`COc1ccccc1N1CCN(C(=O)/C=C/c2ccc(C)cc2)CC1` gave INS promoter inh -8, WT yeast gro inh -10, Ins promoter up 0.02, L major viab 55* and Autophagy HCS inactive.
`CC(NC(=O)C(Cc1ccccc1)NC(=O)c1ccccc1)C(=O)O` (centres undefined) gave INS promoter inh 0, WT yeast gro inh -9, Ins promoter up 0.75, L major viab 85* and Autophagy HCS inactive.
CC(C)N(CCc1ccncc1)C(=S)Nc1ccc(F)c(Cl)c1 was read as WT yeast gro inh 15, Ins promoter up 0.12, L major viab 13 and Autophagy HCS inactive.
N#CCC(CNc1ncc(C(F)(F)F)cc1Cl)OC(=O)c1cccc([N+](=O)[O-])c1 (centres undefined) was read as INS promoter inh 13, WT yeast gro inh 49, Ins promoter up -0.53, L major viab -6 and Autophagy HCS inactive.
For O=C1c2cccc3cccc(c23)C(=O)N1CCN1CCN(C(=S)Nc2ccc(F)cc2)CC1 the results were INS promoter inh -4, WT yeast gro inh -4, Ins promoter up -0.05, L major viab 59* and Autophagy HCS inactive.
Screening CCc1nnc(NC(=O)CSc2nnc(Cc3ccccc3)n2-c2ccccc2)s1 returned INS promoter inh 82*, WT yeast gro inh -10, Ins promoter up 0.46, L major viab -12 and Autophagy HCS inactive.
O=C(O)C1CCC(CNCc2ccccc2Cl)CC1 (centres undefined) was read as WT yeast gro inh -27, Ins promoter up -0.26, L major viab -11 and Autophagy HCS inactive.
`COc1cc(/C=C2/CCC/C(=C\c3cc(O)c(OC)c(Cl)c3)C2=O)cc(Cl)c1O` gave INS promoter inh 24, L major viab 91* and Autophagy HCS inactive.
`CCOC(=O)C1=C(O)/C(=C/c2cn(CC(=O)NCC3CCCO3)c3ccccc23)SC1=Nc1ccc(C)cc1` (centres undefined) gave INS promoter inh -19, L major viab 33 and Autophagy HCS active.
COCCNC(=S)NCCc1ccc(Cl)cc1Cl was read as WT yeast gro inh 70*, Ins promoter up -0.76, L major viab -2 and Autophagy HCS inactive.
`Nc1nc(-c2ccccc2)c(C(=O)Nc2ccccc2)s1` gave INS promoter inh 33, WT yeast gro inh 6, Ins promoter up 0.18, L major viab -4 and Autophagy HCS inactive.
Screening Cc1ccc(-c2nnc(SCC(=O)NC3CCS(=O)(=O)C3)nc2-c2ccc(C)cc2)cc1 (centres undefined) returned INS promoter inh 0, WT yeast gro inh 22, Ins promoter up -0.57, L major viab 78* and Autophagy HCS inactive.
Screening O=S(=O)(N/N=C\C=C\c1ccccc1)c1ccccc1 returned INS promoter inh -50, L major viab 51* and Autophagy HCS inactive.
COc1cccc(CNCCO)c1OCc1ccccc1 was read as WT yeast gro inh -14, Ins promoter up 0.78, L major viab -5 and Autophagy HCS inactive.
`CCN1CCN(CCNC(=O)c2cn(C(C)c3ccccc3F)nn2)CC1` (centres undefined) gave INS promoter inh 40, WT yeast gro inh -10, Ins promoter up 0.11, L major viab -3 and Autophagy HCS inactive.
`Cc1cccc(OCC(=O)Nc2ccc3nc(C)sc3c2)c1` gave WT yeast gro inh 59*, Ins promoter up 0.18, L major viab 15 and Autophagy HCS inactive.
`O=C1[C@@H]2[C@@H]3C[C@@H]([C@H]4ON=C(c5ccc(OCc6ccccc6)cc5)[C@@H]34)[C@@H]2C(=O)N1c1ccc2c(c1)OCO2` gave INS promoter inh 13, WT yeast gro inh 0, Ins promoter up -0.6, L major viab 16 and Autophagy HCS inactive.
`CC1CC(C)C[N+](=C2C=C(N3CCCC3)CC(C)(C)C2)C1` (centres undefined) gave INS promoter inh 42, WT yeast gro inh 6, Ins promoter up inconclusive, L major viab 100* and Autophagy HCS inactive.
Cc1c(NC(=O)c2ccc(CN3CCc4ccccc4C3)cc2)c(=O)n(-c2ccccc2)n1C was read as INS promoter inh -36, WT yeast gro inh 9, Ins promoter up 0.27, L major viab 0 and Autophagy HCS inactive.
For CC[n+]1c(/C=C/C=C/N(C(C)=O)c2ccccc2)sc2ccccc21 the results were INS promoter inh -203, WT yeast gro inh 22, Ins promoter up inconclusive, L major viab 3 and Autophagy HCS active.
COC(=O)c1ccc(OS(=O)(=O)N(C)C)cc1 was read as WT yeast gro inh -8, Ins promoter up -0.21, L major viab 1 and Autophagy HCS inactive.
